From PubChem
Only some compounds are listed: those with a hit (about 21% of all), similar ones and a draw of the others.
RORgamma inh: ROR gamma (mouse) transcription inhibition; Drosophila S2 Gal4-RORgamma UAS-luciferase reporter, 20 h; Potency, µM (highest dose often 53.6 µM), most hits filed as inhibitors; hit rate 5.4% among 310,000; AID 2551; note: nearly all actives have a fitted effect of over 60% in size
Target sequence (P51450 whole entry, looked up, the tested form may be a part): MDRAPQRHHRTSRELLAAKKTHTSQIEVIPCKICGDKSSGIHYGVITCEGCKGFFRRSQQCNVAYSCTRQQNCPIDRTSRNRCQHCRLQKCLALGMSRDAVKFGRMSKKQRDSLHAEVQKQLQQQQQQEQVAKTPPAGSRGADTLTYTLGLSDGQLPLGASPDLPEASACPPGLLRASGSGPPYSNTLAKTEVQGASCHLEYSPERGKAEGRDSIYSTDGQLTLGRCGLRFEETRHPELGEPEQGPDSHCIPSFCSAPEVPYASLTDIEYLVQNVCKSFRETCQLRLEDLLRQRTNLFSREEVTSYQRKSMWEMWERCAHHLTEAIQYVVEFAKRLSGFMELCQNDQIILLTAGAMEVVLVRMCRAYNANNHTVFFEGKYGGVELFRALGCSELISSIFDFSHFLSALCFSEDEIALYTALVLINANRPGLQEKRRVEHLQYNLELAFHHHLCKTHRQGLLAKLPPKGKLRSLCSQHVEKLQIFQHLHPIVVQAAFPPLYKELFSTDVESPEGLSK
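ROR gamma transcriptional activity was tracked as Gal4-UAS luciferase output in stably transfected Drosophila Schneider cells, with compound added 1 hr before 700 uM copper sulfate induction and a 20 hr ambient-temperature incubation.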
Gal4-VP16 FLuc: counter-screen for ROR gamma inhibitors: Gal4-VP16 reporter. Drosophila S2 Gal4-VP16 UAS-luciferase, luminescence, 20 h. Potency, µM (series often up to 53.6 µM), hits mostly inhibitors. hit rate 3.5% among 310,000. AID 2546;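 note: Gal4-VP16 expression switched on by copper sulfate through the metallothionein promoter; nearly all actives have a fitted effect of over 50% in size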
IL-1B inflam inh: inhibitors of inflammasome signaling (IL-1 beta secretion); THP-1 LPS/ATP IL-1B secretion, AlphaLISA, 16 h; hits give low values; activity change, % at 57.5 µM; hit rate 4.7% among 360,000; AID 743279; in the data active = activity change below about -50%; inconclusive = mostly about -30% to -49%
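THP-1 cells pretreated 1 hr with compounds (up to 57.5 uM final), then stimulated with LPS (250 ng/mL final) plus ATP (1.25 mM final); secreted IL-1B measured by AlphaLISA after 16 hr, decreased signal indicating inhibition.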
DT40 TDP1 CPT: growth inhibition of DT40 Tdp1-/-;hTDP1 cells with camptothecin (screen for TDP1 inhibitors); chicken DT40 Tdp1-/-;hTDP1 cells + 20 nM CPT, ATP luminescence, 48 h; Potency, µM (titrated, usually from 46.2 µM), hits mostly inhibitors; hit rate 12% among 420,000; note: nearly all actives have a fitted effect of over 55% in size
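Chicken DT40 Tdp1-/- cells stably complemented with human TDP1 were seeded at 400 cells/well in medium containing 20 nM camptothecin, exposed to pin-transferred compounds, and grown at 37 °C for at least 48 hr. Viability was read as ATP luminescence.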
TDP1 cell noCPT: qHTS for Inhibitors of human tyrosyl-DNA phosphodiesterase 1 (TDP1): qHTS in cells in absence of CPT; DT40 Tdp1-/- hTDP1 cells, no CPT, ATP luminescence, 48 h; Potency, µM (doses to about 46.2 µM), actives largely listed as inhibitors; hit rate 15% among 420,000; AID 686978, 2013; note: nearly all actives have a fitted effect of over 55% in size
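Chicken DT40 Tdp1-/- cells complemented with human TDP1, screened without camptothecin (DMSO vehicle only), 400 cells/well. Compounds pin-transferred, cells incubated at 37 °C for at least 48 hr. Growth read as ATP-dependent luminescence (CellTiter-Glo, 30 min at RT).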
ELG1 repair inh: inhibitors of ELG1-dependent DNA repair in HEK293T cells | HEK293T ELG1-luciferase reporter, luminescence, 16 h; DNA damage induced by 5-fluorouridine | Potency, µM (series often up to 46.1 µM), usual class: inhibitors | hit rate 2.3% among 330,000 | AID 504467; note: nearly all actives have a fitted effect of over 55% in size
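Quantitative HTS, concentration-response format. 2,000 cells/well co-treated with 5-fluorouridine and compound, 16 hr in 5% CO2 at 37 °C; ONE-Glo luminescence read after 30 min.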
Large screens that a line does not name were inactive. Unless noted, calls come from the whole dose curve; as a rule, active = well fitted curve in the direction sought with a large enough effect; inconclusive = small, poorly fitted or top-dose-only effect, or another doubt; inactive = no such curve, though single readings can be large; an effect the other way counts as inactive or inconclusive.

N#C/C(=C(/O)COC(=O)c1cccnc1Cl)c1nc2ccccc2[nH]1	RORgamma inh 7.9µM, Gal4-VP16 FLuc inconclusive, DT40 TDP1 CPT 18µM, TDP1 cell noCPT 23µM
Cc1nc(C(=O)N(Cc2cc3ccc(F)cc3nc2N2CCC(O)CC2)CC2CCCO2)cs1 (configuration not stated)	none (no result: RORgamma inh, Gal4-VP16 FLuc, IL-1B inflam inh, ELG1 repair inh)
Cc1cc(NCc2ccccn2)n2ncc(-c3ccc(Cl)cc3)c2n1	RORgamma inh 0.0447µM, Gal4-VP16 FLuc 0.631µM, DT40 TDP1 CPT 0.581µM, TDP1 cell noCPT 0.82µM, ELG1 repair inh inconclusive
O=C(CNc1ccc(C(F)(F)F)cc1[N+](=O)[O-])OCC(=O)c1ccccc1	none
Cc1ccc(-n2cc(CNCCN3CCOC3=O)c(-c3ccc(F)cc3)n2)cc1	IL-1B inflam inh -71, DT40 TDP1 CPT 23µM, TDP1 cell noCPT inconclusive, ELG1 repair inh inconclusive
O=C(CSc1nnc(CNc2ccc(Cl)cc2)o1)Nc1nc2c(s1)CCCC2	RORgamma inh 11µM, Gal4-VP16 FLuc inconclusive, DT40 TDP1 CPT 15µM, TDP1 cell noCPT inconclusive
COc1ccccc1OCCCn1c(C2CC(=O)N(c3ccccc3Cl)C2)nc2ccccc21 (configuration not stated)	DT40 TDP1 CPT 13µM, TDP1 cell noCPT 6.5µM (no result: RORgamma inh, Gal4-VP16 FLuc, IL-1B inflam inh, ELG1 repair inh)
Cc1ccc(S(=O)(=O)N2CCN(CC(=O)N/N=C\c3ccc(Cl)c([N+](=O)[O-])c3)CC2)cc1	IL-1B inflam inh inconclusive, DT40 TDP1 CPT inconclusive, TDP1 cell noCPT inconclusive
CSc1ccc(/C=N/NC(=O)c2ccc(O)cc2)cc1	RORgamma inh 0.56µM, Gal4-VP16 FLuc 2.2µM, DT40 TDP1 CPT 26µM, TDP1 cell noCPT inconclusive, ELG1 repair inh inconclusive
Cc1cc(=O)[nH]c(SCC(=O)Nc2nc(-c3ccccc3)cs2)n1	ELG1 repair inh inconclusive
Cc1cccc(NC(=O)[C@@H]2CCCN2S(=O)(=O)c2ccc(Cl)cc2)c1	DT40 TDP1 CPT inconclusive (no result: RORgamma inh, Gal4-VP16 FLuc)
O=C(CSCc1ccccc1)N1CCN(Cc2ccc3c(c2)OCO3)CC1	IL-1B inflam inh inconclusive, DT40 TDP1 CPT inconclusive, TDP1 cell noCPT inconclusive
N#CCCSc1ccccc1NC(=O)c1cc(=O)c2ccccc2o1	DT40 TDP1 CPT inconclusive, TDP1 cell noCPT inconclusive
CCCCc1nc2c(c3c1CC(C)OC3)CN(CCOc1ccccc1)CC2 (configuration not stated)	none (no result: IL-1B inflam inh, DT40 TDP1 CPT, TDP1 cell noCPT, ELG1 repair inh)
O=C(CCCCCCC(=O)Nc1ccccc1)NO	DT40 TDP1 CPT 0.422µM, TDP1 cell noCPT 0.596µM (no result: RORgamma inh, Gal4-VP16 FLuc, IL-1B inflam inh, ELG1 repair inh)
O=c1c2ccccc2nc(COc2ccccc2)n1/N=C/c1ccc(O)cc1O	DT40 TDP1 CPT inconclusive, TDP1 cell noCPT 23µM, ELG1 repair inh inconclusive
Cc1cc(C(=O)CSc2ncn[nH]2)c(C)n1-c1cccc(S(=O)(=O)N2CCOCC2)c1	DT40 TDP1 CPT inconclusive, TDP1 cell noCPT 18.4µM, ELG1 repair inh inconclusive
CCOC(=O)CN(C(=O)c1snc(C(N)=O)c1N)C(C(=O)NCCC(C)C)c1ccc(C)cc1 (configuration not stated)	none (no result: RORgamma inh, Gal4-VP16 FLuc, ELG1 repair inh)
COc1ccc(OC)c(NC(=O)CN(Cc2ccc(F)cc2)C2CCCCC2)c1	RORgamma inh inconclusive, Gal4-VP16 FLuc 18µM, DT40 TDP1 CPT inconclusive, TDP1 cell noCPT 16µM
Cn1cnnc1SCc1ccc(C(=O)N=Nc2c(O)n(C)c3ccccc23)cc1	IL-1B inflam inh -54.6, DT40 TDP1 CPT inconclusive, TDP1 cell noCPT inconclusive, ELG1 repair inh inconclusive
COc1ccc(-c2nc3ccc(NC(=O)CO)cc3c(=O)n2Cc2cccc(Cl)c2)cc1COc1ccc(NC(C)=O)cc1	DT40 TDP1 CPT 11µM, TDP1 cell noCPT 13µM (no result: RORgamma inh, Gal4-VP16 FLuc, IL-1B inflam inh, ELG1 repair inh)
CCCCN(CC)CCNC(=O)c1cc2cc3ccc(Cl)cc3nc2o1	DT40 TDP1 CPT 16.4µM, TDP1 cell noCPT inconclusive (no result: IL-1B inflam inh)
COc1cc2nc(N3CCCN(C)CC3)nc(NC3CCN(C)C3)c2cc1OC (configuration not stated)	DT40 TDP1 CPT 13µM, TDP1 cell noCPT 18µM (no result: RORgamma inh, Gal4-VP16 FLuc, IL-1B inflam inh, ELG1 repair inh)
